# High-throughput results (PubChem)
# Compounds with a hit are over-represented: about 7.9% of the library has one in this group of screens.
# HT1080 IDH1KD tx: qHTS for induction of synthetic lethality in tumor cells producing 2HG: qHTS for the HT-1080-IDH1KD cell line; HT-1080 IDH1 knockdown viability, ATP luminescence, 48 h; Potency, µM (doses to about 46.1 µM), for the others: top-dose activity, negative = toxicity, most hits filed as cytotoxic; actives 2% (n = 360,000); AID 686971, 2013;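 note: 0% = DMSO wells and -100% = cell-free medium wells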
#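 CellTiter-Glo luminescence after 48 h compound exposure at 37 degrees C of IDH1-knockdown HT-1080 cells in 5% FBS RPMI. %Activity scaled between DMSO wells and cell-free media wells, with curves fitted and assigned curve classes.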
# MCF10A rerep: A quantitative high throughput screen for small molecules that induce DNA re-replication in MCF 10a normal breast cells. MCF 10A DNA re-replication, Hoechst nuclear intensity, 48 h. Potency, µM (doses to about 46.1 µM), for the others: top-dose activity, positive = re-replication, actives largely listed as activators. actives 2.9% (n = 350,000); note: % of control where 0% means no effect; nearly all actives have a fitted effect of over 50% in size
# HT1080NT lethal: qHTS for induction of synthetic lethality in tumor cells producing 2HG: qHTS for the HT-1080-NT fibrosarcoma cell line | AID 686970, 2013 | HT-1080-NT fibrosarcoma viability, CellTiter-Glo ATP luminescence, 48 h | Potency, µM (top dose mostly 46.1 µM), without a hit: top-dose activity, negative = less viability, hits mostly cytotoxic | actives 1.6% (n = 360,000);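 note: NT is the 2HG producing partner of a matched IDH1 knockdown line; 0% = DMSO-treated cells and -100% = media-only wells without cells; nearly all actives have a fitted effect of over 55% in size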
#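 Viability of the 2HG-overproducing fibrosarcoma line after 48 hours of compound exposure at 37 degrees C was determined by luminescence with CellTiter-Glo, and concentration-effect curves were then fitted and categorized.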
# KB-3-1 tox: qHTS assay for MDR1-selective chemotherapeutics: Primary screen using the parental adenocarcinoma cell KB-3-1; actives 1.4% (n = 400,000); AID 1347075, 2019; Potency, µM (highest dose often 46.1 µM), actives largely listed as cytotoxic; KB-3-1 viability, CellTiter-Glo ATP luminescence, 72 h; note: % is set by controls: 0 for no effect and ±100 for the full control effect; nearly all actives have a fitted effect of over 60% in size
#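 Cells are dispensed, compounds pinned in, plates held at 37 °C for 72 h, then CellTiter-Glo is added and luminescence read after 10 minutes. Cell line: parental KB-3-1 in phenol-red-free DMEM, 10% FBS.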
# SW480 rerep: A quantitative high throughput screen for small molecules that induce DNA re-replication in SW480 colon adenocarcinoma cells; SW480 DNA re-replication, Hoechst DNA content imaging, 48 h; Potency, µM (series often up to 46.1 µM), for inactives: at the top dose re-replication activation, most hits filed as activators; actives 1.8% (n = 340,000); note: % of control where 0% means no effect; nearly all actives have a fitted effect of over 55% in size
#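 Cells (250 per well) received 23 nL compound or DMSO by pin tool and were kept 48 hr at 37 C, 5% CO2. Nuclei were then stained with Hoechst for 40 min and scanned for DNA content.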
# KB-V1 cytotox: qHTS assay for MDR1-selective chemotherapeutics: Primary screen using the drug-selected MDR subline cells KB-V1; KB-V1 MDR cells viability, CellTiter-Glo, 72 h; Potency, µM (doses to about 46.1 µM), usual class: cytotoxic; actives 3.4% (n = 400,000); note: % is set by controls: 0 for no effect and ±100 for the full control effect; nearly all actives have a fitted effect of over 60% in size
#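 Compound-treated KB-V1 multidrug-resistant cells, 72 h, 37 degrees C; viability by CellTiter-Glo. Fitted qHTS curves give the values.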
# Active calls of the source: *; i = inactive; ? = inconclusive; . = no result given. Calls come from the whole dose curve; as a rule, active = well fitted curve in the direction sought with a large enough effect; inconclusive = small, poorly fitted or top-dose-only effect, or another doubt; inactive = no such curve, though single readings can be large; an effect the other way counts as inactive or inconclusive. Potency is the fitted concentration of half-maximal effect.
SMILES,HT1080 IDH1KD tx,MCF10A rerep,HT1080NT lethal,KB-3-1 tox,SW480 rerep,KB-V1 cytotox
COc1ccc(Cc2nnc(SCC(=O)NC(C)c3ccccc3)o2)cc1 (stereo unspecified),5%,8%,2%,i,-1%,21µM*
CCCCC(=O)Nc1cccc(NC(=O)c2ccc3c(c2)OCO3)c1,8%,1%,-27%,i,-4%,13µM*
COc1ccc2sc(-c3ccc(N(C)C)cc3)c(C#CCCO)c2c1,?,?,16µM*,?,4.1µM*,?
Cc1cc(F)ccc1S(=O)(=O)Nc1ccccc1C(=O)Nc1ccccc1-c1nc2ccccc2[nH]1,?,3.7µM*,?,?,?,18µM*
COc1ccc(C(=O)c2sc3nc(-c4ccccc4)ccc3c2N)cc1,-23%,3.7µM*,4%,?,21µM*,i
COc1cc(Cl)c(C)cc1NC(=O)CSC,2%,-1%,14%,i,-1%,?
CC(C)(C)C1C/C(=C/c2ccccn2)C(=O)/C(=C/c2ccccn2)C1 (stereo unspecified),0.65µM*,?,0.73µM*,?,0.41µM*,?
Cc1ccc2sc(N(CCCN(C)C)C(=O)CN3C(=O)c4ccccc4C3=O)nc2c1C,?,1%,16µM*,i,?,i
COc1ccc(-c2cnn3c4c(c(C)nc23)CCN4C(C)C)cc1OC,22%,?,3%,i,?,2.1µM*
COc1cc(/C=N/NC(=O)c2ccc(-c3ccccc3)cc2)cc(OC)c1OC,-10%,21%,0%,i,9.2µM*,i
Cc1cccc(-n2c(SCC(=O)NCc3ccco3)nnc2-c2ccco2)c1,12%,-4%,0%,i,-1%,?
CN1CCCN(c2ncnc3scc(-c4ccc(F)cc4)c23)CC1,-1%,-1%,3%,i,-24%,i
CCc1ccc(C2c3c(oc4ccc(C)cc4c3=O)C(=O)N2c2nc(C)c(C)s2)cc1 (stereo unspecified),.,.,.,i,.,i
Cn1c(CCCOc2ccc(Cl)cc2Cl)nnc1SCC(=O)Nc1ccc(F)c(Cl)c1,-24%,23µM*,?,i,12%,i
Nc1cccc2c1C(=O)N(CCOc1ccccc1F)C2=O,-2%,18µM*,-1%,i,?,i
COc1ccc(C(=O)Nc2ccccc2[N+](=O)[O-])cc1S(=O)(=O)N1CCOCC1,-8%,?,-1%,.,18µM*,.
Cc1cc(C(=O)COC(=O)c2n[nH]c3ccccc23)c(C)n1C,-14%,2%,-3%,i,-20%,i
C/C(CC(=O)Nc1ccc(N(C)C)cc1)=N\NC(=O)c1ccccc1O,?,?,21µM*,i,?,i
COc1ccc(/C=C2\SC(=S)NC2=O)cc1OS(=O)(=O)c1ccc(NC(C)=O)cc1,16µM*,?,21µM*,i,4%,i
CCCCCc1ccnc(CC(=O)c2ccc(OC)cc2)c1,-5%,-14%,-16%,23µM*,-10%,i
CC(C)c1c(C#N)c(N)nc(SCC(=O)c2cc3ccccc3oc2=O)c1C#N,-6%,15µM*,-2%,?,?,?
CC(C)(C)C(=O)/C(=C/c1ccc(Cl)cc1)n1cncn1,-22%,6.5µM*,16µM*,?,?,?
CC(=O)Nc1ccc(NC(=O)c2nc(S(=O)(=O)Cc3ccccc3)ncc2Cl)cc1,-3%,?,-3%,i,-19%,i
COc1ccccc1CCNc1ncnc2nc[nH]c12,.,.,.,?,.,i
Cc1ccc(Nc2nc(NCc3ccco3)nc3nccnc23)cc1Cl,.,.,.,?,.,i
SMILES,HT1080 IDH1KD tx,MCF10A rerep,HT1080NT lethal,KB-3-1 tox,SW480 rerep,KB-V1 cytotox
Cc1ccc(-n2nc3ccc(N)cc3n2)cc1,-18%,?,-21%,i,16µM*,i
CC[n+]1c(/C=C/c2ccc(N(C)C)cc2)ccc2ccccc21,10µM*,-29%,10µM*,?,-4%,?
COc1cccc(/C=N/NC(=O)COc2cccc3cccnc23)c1O,18µM*,?,-21%,?,13µM*,i
COc1cc(SC)ccc1C(=O)Nc1ccncc1,-3%,0%,12%,i,-87%,?
COc1ccc2c(c1)CCc1c(C(=O)N3CCOCC3)noc1-2,-22%,7%,-13%,i,-2%,16µM*
COc1cc(-c2cc3nc(NCc4cccs4)ccn3n2)cc(OC)c1OC,?,.,?,i,.,?
CC(C)CC(N)c1csc(NC(=O)NCCc2ccccc2)n1 (stereo unspecified),?,.,?,i,.,i
CCCSc1nnc(NC(=O)Nc2ccc(F)cc2)s1,12µM*,?,?,26µM*,5%,?
COc1ccc(C(=O)c2no[n+]([O-])c2C(=O)c2ccc(OC)cc2)cc1,8.2µM*,9.2µM*,?,?,?,?
O=C(NCc1ccco1)C12CC3CC(C1)CC(C(=O)NCc1ccco1)(C3)C2,2%,-2%,-16%,i,-3%,21µM*
COc1ccccc1C(=O)N/C(=C/c1ccc(Br)cc1)C(=O)N1CCOCC1,-2%,.,-3%,i,.,?
Cc1cc(OCC(=O)OCC(=O)c2ccc[nH]2)ccc1Cl,-2%,3%,15%,i,0%,i
Cc1noc(C)c1COc1ccc(C(=O)OCC(=O)Nc2ccc(S(N)(=O)=O)cc2)cc1,-1%,6%,14%,i,-6%,i
